# Compound activity deposited in PubChem by National Center for Advancing Translational Sciences (NCATS).
# Compounds with a hit are over-represented: about 14% of the library has one in this group of screens.
# A350 autofl = compound fluoresces in the Alexa 350 spectral region | Compound autofluorescence, 340/450 nm, Alexa 350 dye-equivalents; stronger effect = higher value | max dye-equivalent concentration, M | hit rate 11% among 59,000; in the data active means max dye-equivalent concentration above about 10 nM; inconclusive means mostly about 1.1 nM to 9.6 nM
# HADH2 inh = blocks human hydroxyacyl-CoA dehydrogenase type II. Potency, µM (highest dose often 57.1 µM), for inactives: at the highest dose activity change, negative = inhibition, usual class: inhibitors. recombinant HADH2, NADH fluorescence, beta-hydroxybutyryl-CoA. Q99714. hit rate 3.4% among 73,000; further: potency means the concentration at half of the fitted maximal effect; on the % scale 0 is the no-effect control and ±100 the full control effect; nearly all actives have a fitted effect of over 60% in size
# Target sequence (Q99714 whole entry, looked up, one chain of several): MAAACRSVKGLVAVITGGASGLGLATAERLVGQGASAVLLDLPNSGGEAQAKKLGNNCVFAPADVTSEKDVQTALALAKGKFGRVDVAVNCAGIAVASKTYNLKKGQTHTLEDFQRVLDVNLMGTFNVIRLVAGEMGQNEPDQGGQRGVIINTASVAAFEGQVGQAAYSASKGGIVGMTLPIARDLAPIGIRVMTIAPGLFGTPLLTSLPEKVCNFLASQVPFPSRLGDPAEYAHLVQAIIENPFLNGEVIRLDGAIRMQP
#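 His-tagged recombinant enzyme from E. coli, 20 nM, preincubated 15 min RT with compound; reaction started with 1 mM NAD+ and 90 uM beta-hydroxybutyryl-CoA in 100 mM Tris-HCl pH 9.0. NADH fluorescence (ex 360/em 450) read over 4 min; last-minus-first difference.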
# HSD17B inhib = HSD17B dehydrogenase inhibition | Q99714 | recombinant HSD17B10, NADH fluorescence kinetic | Potency, µM (highest dose often 57.1 µM), for the others: top-dose activity change, negative = inhibition, usual class: inhibitors | hit rate 7.6% among 75,000 | AID 893;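 further: the protocol describes HADH2 (HSD17B10) and not the HSD17B4 of the title; potency means the concentration at half of the fitted maximal effect; on the % scale 0 is the no-effect control and ±100 the full control effect; nearly all actives have a fitted effect of over 70% in size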
#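 His-tagged E. coli-expressed HADH2 at 20 nM in 100 mM Tris-HCl pH 9.0 with 0.01 % Tween-20, preincubated 15 min with compound at room temperature. Reaction with 1 mM NAD+ and 90 uM beta-hydroxybutyryl coenzyme A; NADH fluorescence (360/450 nm) read kinetically over 4 min, last minus first point.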
# AID923 = qHTS Assay for Allosteric/Competitive Inhibitors of Caspase-1: Spectroscopic Profiling in AFC Spectral Region | compound fluorescence, AFC spectral region (405/520 nm) | Potency, µM (series often up to 57.5 µM), for inactives: top-dose fluorescence increase, actives largely listed as activators | hit rate 1.1% among 75,000 | AID 923, 2007; further: potency means the concentration at half of the fitted maximal effect; 0% is about no effect
#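 Baseline compound fluorescence (AFC region, 405 nm ex/520 nm em) taken from the intercept of kinetic reads with 50 nM caspase-1 and 5 uM Ac-WEHD-AFC; normalized to an on-plate AFC standard curve; compounds titrated up to 57 uM.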
# 4-MU autofl = compound fluoresces in the 4-MU spectral region | max dye-equivalent concentration, M | hit rate 11% among 59,000 | AID 589 | compound autofluorescence, 340/450 nm, 4-MU equivalents; stronger effect = higher value; in the data active means max dye-equivalent concentration above about 10 nM; inconclusive means mostly about 1.1 nM to 9.6 nM
#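 Compounds in 100 mM Tris, pH 8.0, incubated 15 min at room temperature, then fluorescence read at 340 nm excitation/450 nm emission. Signal converted to 4-MU dye-equivalent concentration using an on-plate six-point 4-MU standard curve.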
# CRE-bla Fsk = alters forskolin-stimulated CRE reporter signaling in CHO cells. CHO CRE-bla reporter (cAMP response element driving beta-lactamase), forskolin EC10, beta-lactamase ratio. AID 662. Potency, µM (titrated, usually from 38.2 µM), inactives show at the top dose activity change, negative = inhibition, hits mostly activators. hit rate 2.5% among 71,000; active means well fitted activation curve with a large enough effect in the signal ratio, with a control signal flat, not every such curve was filed as active; inconclusive means small, poorly fitted or top-dose-only effect, or effect the other way, or a change in a side signal; the % refers to the signal ratio; further: potency means the concentration at half of the fitted maximal effect; % of control where 0% means no effect
#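 Reporter-gene assay: CHO cells with beta-lactamase behind cAMP responsive elements, co-treated with compound and EC10 NKH 477 for 3 hours at 37 degrees Celsius. Activity came from the 460/530 nm CCF4 emission ratio.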
# The depositor's hits bear a star; i = inactive; ? = inconclusive; nt = no result shown; [ ] = remark or other dose. Unless noted, the call rests on the fitted dose curve; in most records, active means well fitted curve in the direction sought with a large enough effect; inconclusive means small, poorly fitted or top-dose-only effect, or another doubt; inactive means no such curve, though single readings can be large; an effect the other way counts as inactive or inconclusive.
SMILES,A350 autofl,HADH2 inh,HSD17B inhib,AID923,4-MU autofl,CRE-bla Fsk
Cc1cc(NCc2ccccc2)nc(-c2ccccc2O)n1,nt,?,32µM*,12%,nt,nt
COC(=O)c1[nH]c2ccccc2c1NC(=O)Oc1ccccc1,2.2e-08M*,-21%,25µM*,4%,1.5e-08M*,8%
COc1ccc(-c2cc3nc4n(c(=O)c3s2)CCC4)cc1,4.9e-07M*,-22%,13µM*,-2%,4e-07M*,8%
COc1ccc(CCNC(=O)CSC2=Nc3ccccc3C3=NC(C(C)C)C(=O)N23)cc1OC (stereo unspecified),1.3e-08M*,-28%,?,2%,1.4e-08M*,-21%
COc1ccccc1N1CCN(C(=O)c2ccc(S(=O)(=O)N3CCCCCC3)cc2)CC1,i,1%,0%,2%,i,-14%
COC(=O)c1ccc(-c2cc(C(=O)O)c3cc4c(cc3n2)OCCO4)cc1,6.7e-06M*,-75%,32µM*,1%,4.9e-06M*,?
Cc1oc2c(CN3CCOCC3)c(O)ccc2c(=O)c1-c1ccc(Br)cc1,2.5e-07M*,-77%,?,1%,2e-07M*,9%
CCOC(=O)OCC1OC(c2cc(C)cc(C)c2)C=CC1OC(=O)OCC (stereo unspecified),nt,3%[11.4 µM],0%[11.4 µM],-1%[11.5 µM],nt,nt
CCc1nc(N)c(C#N)c(-c2ccc(OC)c(OC)c2)c1C,9.7e-08M*,156%,94%,2%,5.7e-08M*,?
Cc1nonc1NC(=O)OC1CCCCC1,?,12%,7%,2%,?,?
C=CCOC(=O)Nc1c(C(=O)OC)[nH]c2ccccc12,?,?,?,5%,i,0%
Cc1ccccc1-n1nc(C)c2cc(C(=O)N3CCOCC3)sc21,i,10%,-3%,-1%,i,-4%
Cc1cccc(Nc2ccccc2C(=O)OCC(=O)N2CCOCC2)c1C,1.9e-08M*,11%,-13%,0%,2.1e-08M*,17%
Fc1ccc(Nc2ncncc2-c2ccccc2C(F)(F)F)cc1,i,?,?,4%,i,-6%
COC(=O)NC(c1cccc(F)c1)[C@]1(C(C)=O)CCCC1=O (stereo partly specified),nt,-14%[11.4 µM],-2%[11.4 µM],4%[11.5 µM],nt,nt
CCc1nc(N)c(C#N)c(-c2ccncc2)c1C,2.5e-08M*,25µM*,?,0%,1.9e-08M*,?
COc1ccc2[nH]c(O)c(NC(C)=O)c2c1,i,?,?,2%,i,0.4µM*
CC(=O)N1CCC[C@@]2(CCN(c3ncccn3)C2)C1,i,2%,?,3%,i,-8%
CSc1[nH]c(=O)c(C(=O)O)cc1C#N,i,-22%,?,0%,i,17%
CN1C(=O)OC(C)(C)C1=O,?,0%[25.6 µM],7%[25.6 µM],5%[25.7 µM],?,-5%[17.1 µM]
CCOC(=O)c1cc(C#N)c(SCC(=O)c2cc(C#N)c(SC)nc2C)[nH]c1=O,i,-13%,25µM*,17%,i,3%
C/C=C\C1=C(CO)[C@H](O)[C@H]2O[C@H]2[C@H]1O,nt,-15%[11.4 µM],-2%[11.4 µM],-3%[11.5 µM],nt,nt
Nc1nnc(SCC(=O)Nc2ccc(F)c(Cl)c2)n1-c1ccccc1,3e-08M*,72%,?,3%,2.5e-08M*,24%
COc1cc(-c2nc(S(=O)(=O)c3ccc(C)cc3)c(N3CCOCC3)o2)cc(OC)c1OC,i,15%,-10%,-1%,i,1µM*
Cc1cccc(N2CCN(CCNC(=O)c3cc4c(s3)CS(=O)(=O)C4)CC2)c1C,i,11%,0%,3%,i,-10%
CCOC(=O)c1c(C)n(C)c2ccc(OC)c(NC(=O)CN3CCN(Cc4ccccc4)CC3)c12,i,nt,nt,nt,i,nt
CC1(C)CC(=O)C2=C(C1)Nc1ccccc1NC2c1ccccn1 (stereo unspecified),nt,-14%,5%,-1%,nt,2%
